Laboratory results: publication PMC4336329 (PLoS ONE, 2015)
Hit rate of the full screen: of about 310,000 compounds, about 14,000 (4.5%) showed an effect of 50% or more. The effect is printed as a negative number. For the sample, strong results were picked, then their nearest neighbours and some compounds at random.

Each compound was assayed against human ether-à-go-go-related gene (hERG) potassium channel (human, UniProt Q12809) (assay: primary screen, population patch clamp on CHO cells stably expressing hERG; higher = less effect of the substance).
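Note: peak tail current of the secondary pulse compared with the same well before compound.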

Sequence of human ether-à-go-go-related gene (hERG) potassium channel (Q12809 whole entry, looked up): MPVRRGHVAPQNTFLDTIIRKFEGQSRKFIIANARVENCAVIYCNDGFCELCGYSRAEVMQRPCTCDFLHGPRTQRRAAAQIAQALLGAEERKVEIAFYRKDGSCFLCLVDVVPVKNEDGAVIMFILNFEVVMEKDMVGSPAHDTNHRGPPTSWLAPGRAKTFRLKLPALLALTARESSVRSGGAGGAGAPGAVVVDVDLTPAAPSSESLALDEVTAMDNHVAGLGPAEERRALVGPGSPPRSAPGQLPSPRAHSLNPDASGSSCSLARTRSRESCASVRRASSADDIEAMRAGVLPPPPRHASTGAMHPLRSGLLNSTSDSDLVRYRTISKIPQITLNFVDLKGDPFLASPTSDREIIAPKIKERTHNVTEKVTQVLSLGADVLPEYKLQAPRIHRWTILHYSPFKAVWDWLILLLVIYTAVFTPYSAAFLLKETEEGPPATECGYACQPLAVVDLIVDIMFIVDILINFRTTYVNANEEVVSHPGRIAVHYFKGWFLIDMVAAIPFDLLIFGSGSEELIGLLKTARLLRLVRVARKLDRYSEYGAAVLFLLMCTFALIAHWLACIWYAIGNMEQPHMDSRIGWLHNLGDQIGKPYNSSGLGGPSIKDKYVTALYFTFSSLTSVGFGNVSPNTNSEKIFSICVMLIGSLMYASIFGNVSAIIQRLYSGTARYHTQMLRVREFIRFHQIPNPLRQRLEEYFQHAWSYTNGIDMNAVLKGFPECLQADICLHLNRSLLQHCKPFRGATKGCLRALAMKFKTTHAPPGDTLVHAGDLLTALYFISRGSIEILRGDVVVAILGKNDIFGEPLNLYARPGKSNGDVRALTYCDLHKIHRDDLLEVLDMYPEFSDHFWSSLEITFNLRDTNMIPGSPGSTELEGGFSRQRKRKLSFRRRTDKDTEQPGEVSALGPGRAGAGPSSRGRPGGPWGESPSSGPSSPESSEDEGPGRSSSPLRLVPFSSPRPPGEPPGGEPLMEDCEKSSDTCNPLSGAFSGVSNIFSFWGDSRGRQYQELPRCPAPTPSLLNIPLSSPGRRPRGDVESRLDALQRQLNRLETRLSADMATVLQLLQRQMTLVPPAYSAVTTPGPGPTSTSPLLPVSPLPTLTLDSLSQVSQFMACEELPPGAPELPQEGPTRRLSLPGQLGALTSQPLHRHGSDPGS

| SMILES | hERG current change (%, negative = inhibition) at 10uM |
| --- | --- |
| Cc1cc(Nc2c(C)cccc2C)n2nc(C)nc2n1 | 3.66% |
| CCN(CC)CCCOC(=O)C(OC)(c1ccccc1)c1ccccc1.Cl | -27.9% |
| Cc1cc(OCC(=O)OCC(=O)NC2CCCCC2C)ccc1Cl (stereo not shown) | 0.466% |
| Cc1c(C)c2cc3c(C)coc3cc2oc1=O | 10.5% |
| CC(C)NC(=O)CN1CCN(Cc2nc(-c3cccs3)no2)CC1 | 19.9% |
| Cc1cccc(NS(=O)(=O)c2cccc(C(=O)NCC(C)(C)N3CCOCC3)c2)c1 | 4.99% |
| COCCN(Cc1cc2c(C)cc(C)cc2nc1Cl)C(=O)c1ccccc1F | 44.3% |
| C=CCOc1ccc(/C=N/NC(=O)C(C)Sc2ccccn2)cc1OCC (stereo not shown) | 20.6% |
| COc1ccc(S(=O)(=O)N2CCN(CC(O)COc3ccc(C#N)cc3)CC2)cc1OC (stereo not shown) | -46.9% |
| Cc1noc(C)c1S(=O)(=O)N1CCC(C(=O)N2CCN(c3ccccc3Cl)CC2)CC1 | -13.6% |
| CC(NC(=S)Nc1ccccc1Cl)C(c1cccs1)N1CCCC1 (stereo not shown) | -10.2% |
| O=C(CN1CCN(c2ncc(C(F)(F)F)cc2Cl)CC1)Nc1ccc2c(c1)OCO2 | -37.7% |
| CC(=O)c1ccc(OCC(O)CN2CCN(CC(O)COc3ccc(C(C)=O)cc3)CC2)cc1 (stereo not shown) | -39.4% |
| O=C(O)c1ccc(Nc2nc3c(s2)CCCC3)cc1 | -81.3% |
| CN(c1ccccc1)S(=O)(=O)c1cc(C(=O)OCC(=O)N2CCN(C(=O)c3ccco3)CC2)ccc1Cl | -68.3% |
| CON(C)S(=O)(=O)c1cccc(C(=O)NC2CCSc3ccccc32)c1 (stereo not shown) | -9.64% |
| O=C(Nc1ccc(Cl)c(C(F)(F)F)c1)NC1CC2CCCC(C1)N2Cc1ccccc1 (stereo not shown) | -71% |
| O=C(O)C1=C[C@@H](c2ccccc2)C[C@@H](OCCCCO)O1 | 8.4% |
| O=C(Nc1cc(S(=O)(=O)N2CCOCC2)ccc1OCC(F)(F)F)C1=COCCO1 | -42.8% |
| O=c1[nH]c(N/N=C/c2cc3c(cc2[N+](=O)[O-])OCO3)nc2ccccc12 | -0.00362% |
| CCn1c(SCc2ccc(C#N)cc2)nnc1-c1cccc(Cl)c1 | -73.6% |
| O=C(COc1ccc(Br)cc1Br)NC1CCCC1 | 12.9% |
| C=CCOc1ccc(CNn2cn[nH]c2=S)cc1OCC | 12.7% |
| Cc1cc(C)cc(NC(=O)N2CCN(C/C=C/c3ccccc3)CC2)c1 | -69% |
| COc1ccc(-n2cnnc2SCC(=O)Nc2cccnc2Cl)cc1 | -18.7% |

| SMILES | hERG current change (%, negative = inhibition) at 10uM |
| --- | --- |
| Cn1c(NC(=O)c2ccccc2)c(-c2cccs2)c(=O)c2ccccc21 | 7.07% |
| COc1ccc(-n2c(COc3ccccc3)nnc2SCc2ccc(C#N)cc2)cc1 | -39.4% |
| O=C(CSc1nc2ccc(Cl)cc2[nH]1)NCc1ccco1 | -51.8% |
| CC1(C)C(=O)Nc2ccccc2N1C(=O)COC(=O)CSc1ccc(F)cc1 | -2.24% |
| CCOc1ccccc1N1CCN(C(=O)c2cn(CC3CCCCC3)nn2)CC1 | -9.95% |
| Cc1ccc(NC(=O)Cn2cnc3cc([N+](=O)[O-])ccc3c2=O)c(Cl)c1 | 16.4% |
| O=c1[nH]c2ccccc2cc1CN(CC1CCCO1)S(=O)(=O)c1ccccc1 (stereo not shown) | -10.3% |
| COc1ccc(C(=O)NNC(=O)CCn2nnc(-c3ccc(Cl)cc3)n2)cc1OC | 19% |
| C=CCOC(=O)C1=C(C)NC(C)=C(C(=O)OCC=C)C1c1ccc(C)o1 | -27.4% |
| CCCOc1ccc(S(=O)(=O)N2CCOCC2)cc1[N+](=O)[O-] | -57.8% |
| O=C(Cn1nc(CNc2ccc(Cl)cc2)[n+]2c1CCCCC2)c1ccccc1.[Br-] | 9.17% |
| O=C(Nc1nc2ccccc2[nH]1)c1ccc(F)c(S(=O)(=O)N2CCOCC2)c1 | -50.3% |
| CCOC(=O)N1CCC(N2Cc3cccc(C(=O)N4CCN(C5CCCCC5)CC4)c3C2=O)CC1 | -62.4% |
| CCCn1c2ccccc2c2cnn(CC(=O)NCCN(C)C)c(=O)c21 | -60.1% |
| Oc1cc2ccccc2cc1-c1nnc2n1-c1ccccc1SC2 | -8.27% |
| CCc1ccc(NC(=O)CSc2nnc(-c3cccs3)n2CC)cc1 | -69.7% |
| CC1CCCC(C)N1CCNC(=O)CCn1nc(-c2ccccc2)ccc1=O (stereo not shown) | -46.8% |
| O=c1c2[nH]c3ccc(F)cc3c2ncn1CCN1CCN(Cc2ccccc2)CC1 | -63.2% |
| CC1(C)CC(=O)C2=C(C1)N(c1ccccc1)C(=O)CC2c1ccsc1 (stereo not shown) | -14.4% |
| C/C(=N\NC(=O)c1cccc(F)c1)c1cccc(NC(=O)c2ccc(F)cc2)c1 | 13% |
| COc1ccc(OCC(=O)c2c(O)c3ccccc3oc2=O)cc1 | -12.4% |
| COc1ccc(CCNC(=O)/C=C\c2ccccc2)cc1OC | -7.74% |
| OCCCNc1nc(-c2ccccc2)c2cc(Cl)ccc2n1 | 3.04% |
| COc1ccccc1CC(=O)N1CCOCC1 | 21% |
| CCOc1cccc(OCCn2cnc3ccccc3c2=O)c1 | 5.84% |

| SMILES | hERG current change (%, negative = inhibition) at 10uM |
| --- | --- |
| COc1cc(Br)c(CC(=O)NC2CC2)cc1OC | 17.8% |
| CC(=O)Nc1ccc(CN2CCCC(CCC(=O)NCc3ccccc3F)C2)cc1 (stereo not shown) | -8.19% |
| Cc1ccc(NC(=O)CCCNC(=O)c2ccc(Cl)cc2)cc1S(=O)(=O)N1CCOCC1 | -17.9% |
| O=C(CCC(=O)N1CCSc2ccccc21)NC1CCCCC1 | -2.55% |
| COc1ccc(S(=O)(=O)N2CCC3(CC2)OCCN3S(=O)(=O)c2cccs2)cc1 | -23.8% |
| Cn1c(SCC2CCCO2)nnc1-c1ccc([N+](=O)[O-])cc1 (stereo not shown) | -63.8% |
| CCCCCCOC(=O)C(C#N)c1nc2ccccc2nc1N1CCN(C)CC1 (stereo not shown) | -74.7% |
| CCCCOc1ccc(C(=O)N/C(=C/C=C/c2ccccc2)C(=O)NCCO)cc1 | -9.18% |
| CCc1cccc(NC(=O)C2CCCN(S(=O)(=O)c3cccnc3)C2)c1 (stereo not shown) | -5.51% |
| O=C(CC(c1ccccc1)c1cc(Br)ccc1O)NCCN1CCOCC1 (stereo not shown) | -34.7% |
| O=C(Nc1ccc(CN2CCCCC2)cc1)c1ccc2c(c1)OCO2 | -64.3% |
| COc1cccc(CC2(CO)CCCN(Cc3cn[nH]c3-c3ccc(F)cc3)C2)c1 (stereo not shown) | 6.58% |
| Cc1ccc(-n2nc(C)c(Sc3ccccc3[N+](=O)[O-])c2N)cc1 | -17.2% |
| Cn1c(SCC(=O)NC2CCCC2)nnc1-c1ccncc1 | 33.9% |
| COCCN(CCOC)C(=O)COC(=O)c1ccc(Cl)c(S(=O)(=O)N(C)c2ccccc2)c1 | -48.4% |
| COc1ccc(-c2nc(-c3ccncc3)no2)cc1 | 10.5% |
| O=C(Nc1nccs1)c1ccc(COc2ccc(F)cc2)o1 | 8.63% |
| CCC/C(=N\NC(=O)C1CC1)c1ccc(Br)cc1 | 11.9% |
| Cc1ccc2c(c1)c1c(n2CC(O)CN2CCC(C)CC2)CCCC1 (stereo not shown) | -58.1% |
| CC(=O)c1ccc(OCC(O)CN2CCN(CCN3C(=O)c4cccc5cccc(c45)C3=O)CC2)cc1.Cl (stereo not shown) | -34.1% |
| COc1cccc(C(=O)N(Cc2ccccc2)Cc2cc3cc4c(cc3[nH]c2=O)OCCO4)c1 | -25.3% |
| O=C(O)c1ccccc1C(=O)NCc1cccnc1 | -32.8% |
| O=C(Nc1ccc(-c2nc3ccccc3[nH]2)cc1)c1ccc2c(c1)OCO2 | 6.85% |
| Cc1ccc(S(=O)(=O)/C(C#N)=C/c2c(N3CC(C)OC(C)C3)nc3c(C)cccn3c2=O)cc1 (stereo not shown) | -28.1% |
| Cc1cc2occ(CC(=O)N(CC(C)C)c3c(N)n(Cc4ccccc4)c(=O)[nH]c3=O)c2cc1C | -18.4% |

| SMILES | hERG current change (%, negative = inhibition) at 10uM |
| --- | --- |
| Clc1ccc2c(N3CCCC3)ccnc2c1 | -65.2% |
| CC1CC(=O)C2=C(C1)Nc1ccccc1N=C2 (stereo not shown) | -4.46% |
| Cc1cccc(OCC(O)CNC(=O)c2ccccc2C(=O)O)c1 (stereo not shown) | -21.2% |
| COc1ccc(-c2oc3ncnc(NCCCO)c3c2-c2ccc(OC)cc2)cc1 | 4.27% |
| O=C(c1ccccc1Br)N1N=C(c2ccccc2)CC1c1ccccc1F (stereo not shown) | 15.7% |
| CCn1c(NCc2cc(OC)ccc2OC)nc2ccccc21 | -22.8% |
| O=C(NCC1CCCN(C(=O)c2cscn2)C1)c1ccc(-c2ccccc2)cc1 (stereo not shown) | -15.1% |
| COc1ccc(OCC(O)CN2CCN(c3ccccc3)CC2)cc1.Cl (stereo not shown) | -39.2% |
| Cc1cccc(N2C(=O)CN(Cc3sccc3C)C2=S)c1 | -7.83% |
| Cn1cnnc1Sc1cc(N2CCNCC2)ccc1[N+](=O)[O-] | 7.66% |
| CC(C)(C)c1ccc(-n2ncc3c2CCCC3NC(=O)C2(C(N)=O)CC2)cc1 (stereo not shown) | -29.1% |
| COc1ccc(N2CCN(C(=O)c3cn(CC4CCCCC4)nn3)CC2)cc1 | -14.3% |
| COC(=O)c1cc(S(=O)(=O)NCCc2ccc(C)cc2)c[nH]1 | -9.92% |
| Cc1ccc(Cl)cc1NC(=O)CCC(=O)NCc1ccco1 | 7.15% |
| O=C(N/C(=C\c1cccc([N+](=O)[O-])c1)C(=O)N1CCCCC1)c1cccs1 | 7.93% |
| O=c1c2ccccc2n2c(=S)[nH]nc2n1-c1ccccc1 | 38.4% |
| Oc1c(-c2cc(-c3ccco3)[nH]n2)ccc2ccccc12 | 13.7% |
| COc1ccc(-c2ccc(=O)n(Cc3ccc([N+](=O)[O-])cc3)n2)cc1 | -75% |
| COC(=O)C1=C(N)Oc2cc(C)n(CC3CCCO3)c(=O)c2C1c1ccc(Cl)cc1 (stereo not shown) | -8.41% |
| COc1ccc(OC)c(C2=Nn3c(nnc3-c3cc(C)[nH]n3)SC2)c1 | -19.7% |
| COc1cccc(CNC(=O)CCC2CCCN(C(=O)c3cccc(Cl)c3)C2)c1 (stereo not shown) | -20.9% |
| CCOc1ccc(NC(=O)c2c3c(nc4ccccc24)CCC3)cc1 | 8.95% |
